Experimental findings from PubChem BioAssay (Tox21) are described below.

Each structure is given as a SMILES string. Unmarked numbers belong to inactive results. Records with an inconclusive call do not appear. Calls of active or inactive are those of the source. Unless noted, the call rests on the fitted dose curve; in most records, active means well fitted curve in the direction sought with a large enough effect in the repeat runs; inconclusive means weak or mixed curves; inactive means no such curve, though single readings can be large; an effect the other way counts as inactive or inconclusive.

Test [1] can be described thus: qHTS assay to identify small molecule antagonists of the retinoid acid receptor (RAR) signaling pathway - cell viability counter screen (AID 1159551). Further: nearly all actives have a fitted effect of over 35% in size. Put shortly: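 ATP-based viability, C3RL4 cells, 6 h at 37 C with 1 uM final retinol co-added after compound; luminescence read 30 min post CellTiter-Glo, RT.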
A short description of test [2]: qHTS assay to identify small molecule antagonists of the retinoic acid receptor (RAR) signaling pathway (AID 1159552; further: nearly all actives have a fitted effect of over 50% in size). Put shortly: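 Cells of the C3RL4 line were seeded, incubated overnight, then dosed with compounds in DMSO followed immediately by retinol (1 uM final). Six hours later luciferase detection reagent went in; signal was measured after 30 min at RT.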

Test [3] in a line: qHTS assay to identify small molecule agonists of the retinoic acid receptor (RAR) signaling pathway (AID 1159553). Put shortly: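 Quantitative high-throughput format: the Tox21 10K library was tested on C3RL4 RARE-luciferase cells for 6 hr at 37 C and 5% CO2, with luminescence measured after a 30 min room-temperature reagent step.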
A short description of test [4]: qHTS assay to identify small molecule antagonists of the estrogen related receptor (ERR) signaling pathway from Tox21 library - cell viability counter screen (AID 1224834). Further: nearly all actives have a fitted effect of over 30% in size. An outline of the steps:
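Compounds in DMSO were pinned onto ERR cells that had been incubated for 6 h, and the plates were held at 37 C for 17.5 h. CellTiter-Fluor reagent was then added and fluorescence was measured after 30 min.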

Test [5] has as its target Luciferin 4-monooxygenase (Photinus pyralis) (UniProt P08659). The test is described as follows: qHTS assay to identify small molecule inhibitors of firefly luciferase (AID 1224835). Further: nearly all actives have a fitted effect of over 25% in size. Put shortly:
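Inhibition of purified Photinus luciferase is measured by luminescence. Substrate levels (D-luciferin, ATP) sit at their KM values. Each compound is tested in a concentration series.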
Background: In qHTS, concentration-response curves come from the screen itself.

A short description of test [6]: qHTS assay to identify small molecule agonists of the constitutive androstane receptor (CAR) signaling pathway - cell viability counter screen (AID 1224836). Further: nearly all actives have a fitted effect of over 45% in size. Put shortly:
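HepG2-CYP2B6-hCAR, 2500 cells/well, 4 h pre-incubation; cpd 15 conc + PK11195 0.75 uM final; 23 h, 37 C/5% CO2; CellTiter-Fluor, fluorescence.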

The target of test [7] is Nuclear receptor subfamily 1 group I member 3 (Homo sapiens) (UniProt Q14994). The test is described as follows: qHTS assay to identify small molecule antagonists of the constitutive androstane receptor (CAR) signaling pathway (AID 1224838).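 Further: HepG2 cells stably expressing hCAR with CYP2B6 luciferase reporter stimulated by CITCO; nearly all actives have a fitted effect of over 40% in size.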 Put shortly: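 Luminescence from a CYP2B6-2.2kb promoter reporter in hCAR-expressing HepG2 cells reflects CAR signaling. Cells received compounds at 15 concentrations and 50 nM CITCO (final), then incubated 24 h at 37 C/5% CO2.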

Test [8] shares this target. The test is described as follows: qHTS assay to identify small molecule agonists of the constitutive androstane receptor (CAR) signaling pathway (AID 1224839).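 Further: HepG2 cells stably carrying human CAR and a CYP2B6 luciferase reporter; nearly all actives have a fitted effect of over 15% in size.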 An outline of the steps: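 HepG2-CYP2B6-hCAR cells, 2500/well, 4 h pre-incubation; compounds 15 conc.; PK11195 0.75 uM final; 24 h, 37 C/5% CO2; ONE-Glo luciferase read.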
Test [9] is described as follows: qHTS assay to identify small molecule antagonists of the estrogen related receptor signaling pathway with the pleiotropic PPARgamma coactivator (PGC) from Tox21 10K library - cell viability counter screen (AID 1224840; active means well fitted cell-killing curve with a large enough effect in the repeat runs, not every such curve was filed as active; further: nearly all actives have a fitted effect of over 40% in size). Put shortly:
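Cell viability is measured by CellTiter-Fluor fluorescence in PGC/ERR cells that receive compounds after a 6-hour attachment period and are then incubated 17.5 hours at 37 C.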

Test [10] in a line: qHTS assay to identify small molecule antagonists of the estrogen related receptor signaling pathway with the pleiotropic PPARgamma coactivator (PGC) from Tox21 10K library (AID 1224841; call rule not given here; further: actives are mostly falling curves and most rising ones were filed inactive; nearly all actives have a fitted effect of over 50% in size). An outline of the steps: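 Cells stably carrying the PGC/ERR reporter, seeded at 2,000 per well, received pin-transferred compounds 6 h post-plating. Exposure lasted 18 h at 37 C. Signal: One-Glo luminescence.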

A short description of test [11]: qHTS assay to identify small molecule agonists of the estrogen related receptor signaling pathway with the pleiotropic PPARgamma coactivator (PGC) from Tox21 10K library (AID 1224842). Further: nearly all actives have a fitted effect of over 15% in size. Put shortly: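 Luminescence from One-Glo (30 min, room temperature) measured after PGC/ERR cells had 18 h at 37 C with pinned compound (23 nL in DMSO). Cells had been seeded at 2,000 per well and pre-incubated 6 h.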

Test [12] is described as follows: qHTS assay to identify small molecule agonists of the hypoxia (HIF-1) signaling pathway - cell viability counter screen (AID 1224844; calls by dose curve; further: nearly all actives have a fitted effect of over 50% in size). Put shortly:
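Viability counter screen: HRE-bla ME-180 cells plated 5 hrs before compound addition, treated 17 hrs at 37C and 5% CO2, then CellTiter-Glo added after the FRET reporter read; luminescence after 30 min.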

A short description of test [13]: qHTS assay to identify small molecule agonists of H2AX (AID 1224845; active means well fitted activation curve with a large enough effect in the signal ratio in the repeat runs, not every such curve was filed as active; the % refers to the signal ratio). An outline of the steps: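 Phospho-H2AX Ser139 measured by HTRF (ex 320 nm; em 665 and 620 nm) after 24 hr antibody incubation. Compounds, 15 concentrations, 0.76% DMSO, were applied to CHO-K1 cells for 3hr at 37C before lysis.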
A short description of test [14]: qHTS assay to identify small molecule agonists of the hypoxia (HIF-1) signaling pathway (AID 1224846; active means well fitted activation curve with a large enough effect in the signal ratio in the repeat runs, not every such curve was filed as active; the % refers to the signal ratio). An outline of the steps:
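Agonist mode reporter screen. ME-180 cells stably expressing bla under HRE control received test compounds in DMSO for 17 hrs (37C, 5% CO2), and beta-lactamase activity was then detected with the CCF4-AM FRET substrate.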

The nature of test [15]: qHTS assay to identify small molecule agonists of H2AX - cell viability counter screen (AID 1224847; calls by dose curve;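 further: wild-type CHO-K1 cells; top concentration of the series differs between compounds; nearly all actives have a fitted effect of over 30% in size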). An outline of the steps:
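Cells plated first: CHO-K1, 1000 per well in 10% FBS medium, incubated overnight at 37C. Then 15-point compound titration added (final DMSO 0.76%) for 3 hr. Finally CellTiter-Glo added and luminescence read.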

Test [16] can be described thus: qHTS assay to identify small molecule antagonists of the estrogen related receptor (ERR) signaling pathway from Tox21 library (AID 1224848). Further: nearly all actives have a fitted effect of over 50% in size. Put shortly: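 ERR cell line, 2,000 cells/well. 6 h settle, then compound (DMSO) added; 18 h at 37 C; ONE-Glo luminescence after 30 min RT.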
Test [17] is described as follows: qHTS assay to identify small molecule agonists of the estrogen related receptor (ERR) signaling pathway from Tox21 library (AID 1224849; calls by dose curve; further: nearly all actives have a fitted effect of over 15% in size). The note with it: ERR reporter cell line, ONE-Glo luciferase, 18 h; at 92.4 µM (top of the series) unless noted. Put shortly: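 Quantitative HTS in agonist format: NTP ERR cell line, compounds transferred in DMSO after 6 h plating, 18 h incubation at 37 C, ONE-Glo luminescence endpoint.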

Test [18] in a line: qHTS RealTime-Glo MT Cell Viability Assay in HepG2 cells - 24 hour (AID 1224867). Further: nearly all actives have a fitted effect of over 50% in size. Put shortly: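 qHTS, HepG2, 600 cells/well, RealTime-Glo (NanoLuc + prosubstrate) added with cells; 5 h preincubation; DMSO compound addition; 37 C; luminescence at 0/8/16/24/32/40 h.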
In test [19] the target is Thyrotropin receptor (Homo sapiens) (UniProt P16473). The test is described as follows: qHTS assay to identify small molecule agonists of the thyroid stimulating hormone receptor (TSHR) signaling pathway (AID 1224843; calls by dose curve; further: nearly all actives have a fitted effect of over 45% in size; further: potency means the concentration at half of the fitted maximal effect). An outline of the steps:
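A cell-based cAMP HTRF format was run in TSHR-transfected HEK293 cells, 800 per well. Treatment: 30 min, room temperature. Detection: 1 h with labelled cAMP and anti-cAMP cryptate. Concentration-response over 15 points, three replicates.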

The nature of test [20]: qHTS assay to identify small molecule antagonists of the constitutive androstane receptor (CAR) signaling pathway - cell viability counter screen (AID 1224837). Further: nearly all actives have a fitted effect of over 45% in size. Put shortly: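 Cells are seeded, rested 4 hr at 37 C/5% CO2, dosed with compound (15-point series) and 50 nM CITCO, incubated a further 23 hr, and then CellTiter-Fluor reagent is added before fluorescence is read. The line is HepG2 with stable hCAR and CYP2B6-2.2kb.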
On the % scale 0 is the no-effect control and ±100 the full control effect.

Luciferin 4-monooxygenase (Photinus pyralis), sequence (P08659 whole entry, looked up): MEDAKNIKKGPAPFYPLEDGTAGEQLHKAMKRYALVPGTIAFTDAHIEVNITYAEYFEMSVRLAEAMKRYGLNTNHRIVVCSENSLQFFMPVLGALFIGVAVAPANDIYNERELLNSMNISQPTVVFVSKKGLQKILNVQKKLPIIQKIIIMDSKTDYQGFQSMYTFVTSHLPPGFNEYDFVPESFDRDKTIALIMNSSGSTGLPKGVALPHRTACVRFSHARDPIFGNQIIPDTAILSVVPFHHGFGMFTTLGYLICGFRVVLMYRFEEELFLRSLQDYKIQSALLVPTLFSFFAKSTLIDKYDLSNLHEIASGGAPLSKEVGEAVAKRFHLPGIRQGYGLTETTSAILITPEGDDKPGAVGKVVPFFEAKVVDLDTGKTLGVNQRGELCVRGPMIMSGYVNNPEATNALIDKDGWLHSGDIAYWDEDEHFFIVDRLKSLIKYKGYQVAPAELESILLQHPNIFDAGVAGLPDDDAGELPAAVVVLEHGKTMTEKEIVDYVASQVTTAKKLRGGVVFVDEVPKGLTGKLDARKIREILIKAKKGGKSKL
Nuclear receptor subfamily 1 group I member 3 (Homo sapiens), sequence (Q14994 whole entry, looked up): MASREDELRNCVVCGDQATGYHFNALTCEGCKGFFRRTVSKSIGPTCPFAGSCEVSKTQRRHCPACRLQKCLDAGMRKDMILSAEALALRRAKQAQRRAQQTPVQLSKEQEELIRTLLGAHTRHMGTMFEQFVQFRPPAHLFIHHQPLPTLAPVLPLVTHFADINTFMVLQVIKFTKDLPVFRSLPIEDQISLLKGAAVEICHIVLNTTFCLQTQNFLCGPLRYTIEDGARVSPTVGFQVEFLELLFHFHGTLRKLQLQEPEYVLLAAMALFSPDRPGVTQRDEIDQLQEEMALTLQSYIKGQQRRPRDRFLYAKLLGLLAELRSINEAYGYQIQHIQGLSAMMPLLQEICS
Thyrotropin receptor (Homo sapiens), sequence (P16473 whole entry, looked up): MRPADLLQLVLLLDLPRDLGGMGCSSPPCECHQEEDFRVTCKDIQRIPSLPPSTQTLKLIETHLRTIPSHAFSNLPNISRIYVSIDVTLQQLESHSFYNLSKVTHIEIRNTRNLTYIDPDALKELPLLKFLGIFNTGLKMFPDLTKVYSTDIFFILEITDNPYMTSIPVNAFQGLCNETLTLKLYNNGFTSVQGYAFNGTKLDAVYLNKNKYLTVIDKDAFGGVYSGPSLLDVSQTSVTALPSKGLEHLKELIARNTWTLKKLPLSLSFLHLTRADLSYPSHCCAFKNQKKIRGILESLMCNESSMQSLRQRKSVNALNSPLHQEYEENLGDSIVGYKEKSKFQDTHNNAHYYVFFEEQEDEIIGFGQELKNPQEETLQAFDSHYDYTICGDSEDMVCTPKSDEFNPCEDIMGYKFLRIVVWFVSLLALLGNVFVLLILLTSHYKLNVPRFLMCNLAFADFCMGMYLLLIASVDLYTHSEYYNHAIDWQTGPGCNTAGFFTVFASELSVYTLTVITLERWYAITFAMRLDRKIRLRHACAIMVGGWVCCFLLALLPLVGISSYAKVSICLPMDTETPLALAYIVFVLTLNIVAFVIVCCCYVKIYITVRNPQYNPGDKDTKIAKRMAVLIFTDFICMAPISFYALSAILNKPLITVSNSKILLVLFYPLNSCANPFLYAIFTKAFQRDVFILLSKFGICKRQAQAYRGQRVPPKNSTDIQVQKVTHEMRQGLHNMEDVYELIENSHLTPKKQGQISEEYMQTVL

On to `CC(C)OCCO`, for which the call in [1], in [2], in test [4], in test [6], in test [7] and in test [9] was inactive. The compound was called inactive in test [12], in test [13], in test [14], in test [15], in test [16] and in test [18]. In addition, the Potency result in test [3], in test [5], in [8], in test [10] and in test [11] was “inactive” in each case. For the same compound, in [17], the activity change, positive = activation is 6.53%.

As for `BrCCOc1ccccc1`, the outcome in [1], in [2], in [4], in test [6], in test [9] and in test [12] was inactive. Moreover, the call in test [13], in test [15], in test [16] and in test [18] was inactive. For the same compound, the Potency result in [3], in test [5], in test [10] and in test [11] was “inactive” in each case.

As to `CC(C)(C)C(=O)NCCCC(=O)O`, the result in test [1], in [2], in test [4], in test [6], in test [7] and in test [9] was inactive. Also, the compound was classed as inactive in test [12], in test [13], in test [14], in [15] and in test [18]. The Potency entry in [3], in [5], in test [8] and in test [19] was “inactive” throughout.

On to `CCOC(=O)[C@H](CCc1ccccc1)N[C@H]1CS[C@H](c2cccs2)CN(CC(=O)O)C1=O`, for which the compound was called inactive in test [1], in test [2], in test [4], in [6], in test [20] and in test [9]. Also, the compound was called inactive in test [13], in test [15] and in [18]. The Potency result in [3], in test [5] and in [19] was “inactive” in each case.

Consider `CCCCCCCCCCCCCCCCN(C)C`, for which the activity change, negative = cytotoxicity is 0.211% [at 8.39 µM] in test [1]; 4.91% [at 8.39 µM] in test [20]; -5.55% [at 6.97 µM] in test [12]; -3.36% [at 14 µM] in test [15]; -0.0663% [at 6.97 µM] in [18]. Further, the activity, negative = inhibition in test [2] is 3.34% [at 8.39 µM]. The activation in test [3] is -0.996% [at 8.36 µM]; in test [19] it was -17.9% [at 8.39 µM]. Also, the results for the viability change, negative = cytotoxic in test [4], in [6] and in test [9] were 0.965% [at 8.39 µM], 4.94% [at 8.39 µM] and 6.95% [at 8.39 µM], respectively. For the same compound, the activity change, negative = inhibition in test [5] was 3.25% [at 10.5 µM]. The activation (H2AX phosphorylation) in test [13] was 1.56% [at 14 µM].

With `COC(=O)C(c1ccccc1Cl)N1CCc2sccc2C1` (stereo not given), the compound was called inactive in test [1], in test [2], in [4], in test [6], in test [7] and in test [9]. The result in test [12], in [13], in [14], in test [15], in test [16] and in test [18] was inactive. Besides, the Potency result in [3], in [5] and in [11] was “inactive” each time. Further, the Potency in test [19] is 16.8 µM (active). The activity change, positive = activation in test [17] is -2.43% [at 42.5 µM].

As for `NC[C@H]1O[C@H](O[C@H]2[C@H](O)[C@@H](O[C@H]3O[C@H](CO)[C@@H](O)[C@H](N)[C@H]3O)[C@H](N)C[C@@H]2N)[C@H](N)[C@@H](O)[C@@H]1O`, the activity change, negative = cytotoxicity in test [1] is -1.43% [at 19 µM]; in [12], 6.36% [at 15.8 µM]; in test [15], -0.161% [at 31.6 µM]; in test [18], 0.499% [at 15.8 µM]. In addition, the activity, negative = inhibition in test [2] is -0.0699% [at 19 µM]. Besides, the Potency entry in test [3] is “inactive”. Also, the viability change, negative = cytotoxic in test [4] was 2% [at 19 µM]; in test [6] it was -10.3% [at 19 µM]; in [9], 1.41% [at 19 µM]. Further, in test [5], the activity change, negative = inhibition was -4.17% [at 23.6 µM]. Moreover, the figures for the activation in [19] and in test [14] were -7.89% [at 19 µM] and -0.993% [at 15.8 µM], respectively. Besides, the activation (H2AX phosphorylation) in [13] is -4.26% [at 31.6 µM].

Take `O=C1CC2(CCCC2)CC(=O)N1CCNCC1COc2ccccc2O1` (stereo not given): the outcome in test [1], in test [2], in test [4], in test [6], in test [20] and in test [9] was inactive. Also, the outcome in test [13], in [14], in test [15] and in test [18] was inactive. The Potency result in test [3], in [5] and in [19] was “inactive” throughout.
